# Inconclusive results are not listed. A number with no mark means an inactive call. Active and inactive are the calls of the source. Calls come from the whole dose curve; as a rule, active = well fitted cell-killing curve with a large enough effect in the repeat runs; inconclusive = weak or mixed curves, or effect the other way; inactive = flat fitted curve, though single readings scatter.
# Assay: cAMP Responsive Elements (CRE) small molecule antagonists, cell-based qHTS assay: qHTS cell viability counter screen (AID 2060913); note: nearly all actives have a fitted effect of over 40% in size
# Details: CRE-bla HEK293T viability, CellTiter-Glo luminescence, 5 h; series mostly up to 92.4 µM; viability change, negative = cytotoxic: at the top concentration
# Method in brief: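 Cytotoxicity read in the same wells as the CRE-bla HEK293T antagonist assay: after 3 h compound with 0.25 uM NKH477 final and 2 h beta-lactamase substrate, CellTiter-Glo luminescence measured.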
# % is set by controls: 0 for no effect and ±100 for the full control effect.
SMILES,"viability change, negative = cytotoxic",Potency
O=C(Nc1ccc2[nH]ccc2c1)c1cc2cc(F)ccc2n1Cc1cccc(F)c1,-17.1%,–
CCOP(=S)(OCC)Oc1ccc2c(C)c(Cl)c(=O)oc2c1,–,inactive
Cc1cc(Cl)ccc1OC(C)C(=O)O (stereo not drawn),–,inactive
CCCN(CCC)C(=O)Cc1c(-c2ccc(Cl)cc2)nc2ccc(Cl)cn12,-1.2% [at 42.5 µM],–
O=S(=O)(O)C(F)(F)C(F)(F)C(F)(F)C(F)(F)C(F)(F)C(F)(F)C(F)(F)C(F)(F)F,-4.06%,–
O=C(O)C(F)(F)C(F)(F)C(F)(F)C(F)(F)C(F)(F)C(F)(F)C(F)(F)C(F)(F)C(F)(F)C(F)(F)F,3.41%,–
CC(=O)C=C(C)C,–,inactive
Brc1ccc(Oc2ccccc2)cc1,–,inactive
Cc1cccc(N)c1,–,inactive
Oc1cccc(Cl)c1Cl,3.3%,–
CCOP(=S)(OCC)Oc1cc(C)nc(N(CC)CC)n1,-23.1%,–
COc1nc(C)nc(NC(=O)NS(=O)(=O)c2ccccc2Cl)n1,0.336%,–
CN(CCO)CCO,-7.82%,–
C[C@H]1[C@@H]2Cc3ccc(O)cc3[C@@]1(C)CCN2C,-0.732% [at 240 µM],–
Oc1ccc(Cl)cc1Cc1ccccc1,-16.6% [at 42.5 µM],–
CCBr,-7.47%,–
CCC1(c2ccccc2)C(=O)N=C(O)NC1=O (stereo not drawn),7.87%,–
CC(=O)CN(CC(C)=O)N=O,7.64%,–
ClC(Br)Br,8.47%,–
COC1CC(=C(c2cccs2)c2cccs2)C[N+](C)(C)C1 (stereo not drawn),0.721% [at 42.5 µM],–
C#CCOS(=O)OC1CCCCC1Oc1ccc(C(C)(C)C)cc1 (stereo not drawn),-23.1%,–
CCCCC(CC)C(=O)Cl (stereo not drawn),–,inactive
COc1ccc2c3c1O[C@H]1[C@@H](O)C=C[C@H]4[C@@H](C2)N(C)CC[C@@]341,–,inactive
